TCR activator: Activators of T cell receptors: qHTS campaign; AID 504894, 2011; Potency, µM (top dose mostly 9.22 µM), without a hit: at the top dose activation of IL-2 secretion, usual class: activators; 330,000 tested, under 10 active; primary human leukocytes, anti-CD3, IL-2 HTRF, 48 h; also: % of control where 0% means no effect
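Activity was scored as IL-2 release from primary human leukocytes given only a TCR signal (a-CD3 beads) plus compound for 48 hr. Detection used a two-antibody HTRF format read at 665nm.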
Sfp PPTase inh: qHTS Assay for Inhibitors of Bacillus subtilis Sfp phosphopantetheinyl transferase (PPTase); 4'-phosphopantetheinyl transferase ffp (Bacillus subtilis), Q9F4F7; Biochemical Sfp PPTase activity, qHTS; Potency, µM, for inactives: largest response in the series, negative = inhibition, usual class: inhibitors; 310,000 compounds, 3.5% hits; AID 1490, 2009;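 also: the enzyme is Sfp with the accession as filed and its product quenches rhodamine fluorescence; potency is read from the fitted curve at half-maximal effect; 0% = enzyme reaction without inhibitor and -100% = no enzyme wells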
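Compounds were incubated with enzyme (final 15 nM) for 15 min at room temperature before substrate addition started the reaction. Fluorescence at 525 nm excitation, 598 nm emission was recorded immediately and after 30 minutes.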
uPA generation: qHTS for Inhibitors of Cell Surface uPA Generation; AID 540303, 2011; Potency, µM (titrated, usually from 38.3 µM), inactives show at the highest dose activity change, negative = inhibition, hits mostly inhibitors; cell surface uPA generation assay, qHTS; 330,000 compounds, 0.31% hits; active = well fitted inhibition curve with a large enough effect; inconclusive = small, poorly fitted or top-dose-only effect; inactive = no such curve, though single readings can be large or run the other way; tested in mouse RAW 264.7 cells; also: potency is read from the fitted curve at half-maximal effect; % is scaled to controls: 0 for no effect and ±100 for the full control effect; nearly all actives have a fitted effect of over 55% in size
ClpP mod: qHTS Assay for Activators of ClpP | ATP-dependent Clp protease proteolytic subunit (Bacillus subtilis (strain 168)), P80244 | purified B. subtilis ClpP, FRET peptide cleavage, 20 min | Potency, µM (top dose mostly 57.5 µM), inactives show at the highest dose activity change, negative = active | 340,000 compounds, 1.9% hits | AID 651965, 2013; active = well fitted falling curve with a large enough effect; inconclusive = small, poorly fitted or top-dose-only effect; inactive = no such curve, though single readings can be large or run the other way; also: potency is read from the fitted curve at half-maximal effect; the source files actives as falling curves though it sought activators and does not explain the sign; nearly all actives have a fitted effect of over 65% in size
Target sequence (P80244 whole entry, looked up): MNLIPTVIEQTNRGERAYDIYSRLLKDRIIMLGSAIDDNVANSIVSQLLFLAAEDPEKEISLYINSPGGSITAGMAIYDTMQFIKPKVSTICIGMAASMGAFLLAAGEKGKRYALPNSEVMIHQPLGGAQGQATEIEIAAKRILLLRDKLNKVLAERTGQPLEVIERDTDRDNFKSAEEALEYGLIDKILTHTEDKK
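ClpP 10 microg/mL final, pH 8 Tris/KCl buffer with BSA, glycerol, Tween-20; compound pinned in; FRET-FV substrate; RT 20 min; Ex320/Em430; ΔFRET vs ADEP 5.8 microM, DMSO, no enzyme.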
* = called active by the depositor; ? = inconclusive; . = no result shown; [ ] = remark or other dose. This is a sample that favours compounds with a hit; in the whole collection about 4.2% have one here. Unless noted, calls follow the shape of the dose curve; as a rule, active = well fitted curve in the direction sought with a large enough effect; inconclusive = small, poorly fitted or top-dose-only effect, or another doubt; inactive = no such curve, though single readings can be large; an effect the other way counts as inactive or inconclusive.

SMILES | TCR activator | Sfp PPTase inh | uPA generation | ClpP mod
CCCS(=O)(=O)c1c(S(=O)(=O)CCC)c2cc(CC)ccn2c1C(=O)c1ccc(Cl)cc1 | . | . | . | -1.8%
O=[N+]([O-])c1ccccc1CN1CCN(c2ncccn2)CC1 | -3.7% | -13.6% | 0.4% | .
CCCCN(C)CCNC(=O)c1nn(-c2ccc(OC)cc2)c(=O)c2c1c1ccccc1n2C | -3.3% | 19.6% | 16.4% | -6.0%
CSc1ccccc1C(=O)Nc1ncn[nH]1 | . | 56.2µM* | 28.3% | 0.7%
O=C(/C=C/Nc1ccc(Oc2ccccc2)cc1)c1ccco1 | -6.3% | 50.1µM* | -8.5% | .
COc1cc(C(=O)NCCOc2cc(C)cc(C)c2)cc(OC)c1OC | 0.6% | -2.6% | 2.51µM* | -2.0%
Cc1ccc(N=C2NC(=O)CS2)c(C)c1 | -1.3% | -1.4% | -3.8% | 1.0%
CC12CCC(O)CC1=CCC1C2CCC2(C)C3=NN=CC3CC12 (centres undefined) | -0.5% | . | 16.1% | .
O=c1cc2c(=O)oc3cc(O)c(O)oc3c2c(O)c1O | -80.7% | 5.01µM* | 2.0% | 2.0%
COc1ccc(NC(=O)CC(C)S(=O)(=O)c2cc3c(cc2C)NC(=O)CO3)cc1OC (centres undefined) | . | . | . | -1.0%
CC(C)c1ccc(NC(=O)CCC(=O)NCc2ccco2)cc1 | 0.3% | 11.2% | -12.7% | 0.2%
C[n+]1ccnc2cc(Cl)ccc21 | . | . | . | -7.4%
COC(=O)c1c(-c2ccco2)csc1NC(=O)C1CC=CCC1C(=O)O (centres undefined) | -1.7% | 12.6µM* | 1.5% | -2.5%
N#CC1=C(S)N(c2ccc(F)cc2)C2(CCCCC2)NC1=O | 5.2% | 20µM* | -0.3% | .
CNc1nc(-c2ccccc2)c(-c2ccccc2)s1 | . | . | . | 4.1%
O=C(CCSCCC(=O)NCc1ccco1)NCc1ccco1 | -8.6% | 15.8µM* | -13.6% | 3.9%
Cc1cc(C)c2c(=O)n(CC(=O)NC3CCCC3)sc2n1 | 1.8% | 2.82µM* | 4.1% | -7.7%
COc1ccc(C(N)c2csc(Nc3ccc(C(=O)NCCCO)cn3)n2)cc1 (centres undefined) | . | . | . | 28.2µM*
CCOC(=O)C(C)Sc1nc(-c2ccccn2)ncc1OC (centres undefined) | -7.8% | 35.5µM* | -1.1% | .
Cc1cccc2c1-c1sc(C(=O)Nc3ccccc3N3CCN(C)CC3)cc1CO2 | -2.6% | 35.5µM* | 1.6% | .
CCCOc1ccc(C(=O)Nc2ccc(Cl)c(-c3nc4ncccc4o3)c2)cc1 | . | . | . | -12.9%
CCN1CCN(C(c2cccc(Cl)c2)c2c(O)cc(C)n(CCOC)c2=O)CC1 (centres undefined) | . | . | . | -3.6%
Cc1ccc(NC(=O)CSc2nnc(CSc3nc(C)cc(C)n3)n2Cc2ccco2)c(C)c1 | -0.1% | ? | 3.3% | 1.3%
COc1ccc(C(=O)/C=C2\Sc3ccccc3N2C)cc1 | 3.3% | 0.3% | -11.8% | .
Cc1ccc(-c2nc(NC(=O)CSc3nnc4scc(-c5ccccc5)n34)ns2)cc1 | 4.5% | 35.5µM* | 12.6% | -2.0%
SMILES | TCR activator | Sfp PPTase inh | uPA generation | ClpP mod
CCOc1cc(S(=O)(=O)NCCc2cccc(C)c2)c(OCC)cc1-n1cnnn1 | -2.8% | ? | -2.8% | 31.6µM*
COc1ccccc1OC(=O)c1cc2ccccc2oc1=O | 1.7% | 21.6% | -2.2% | .
COc1cccc(-n2cnc3sc4c(c3c2=O)CCC4)c1 | -2.5% | 4.6% | -1.9% | 31.6µM*
CCOc1ccc(Nc2nnc(-n3nc(C)cc3C)c3ccccc23)cc1 | . | . | . | 0.0%
COc1cc(C(O)c2nc(-c3ccccc3)cs2)ccc1F (centres undefined) | . | . | . | -7.1%
O=C(Nc1ccccc1F)c1ccc([N+](=O)[O-])s1 | -12.3% | 0.6% | . | -6.9%
CCOc1ccc(CCNC(=O)c2c(C)oc3ncnc(N4CCOCC4)c23)cc1 | . | . | . | 0.4%
S=c1[nH]nc(-c2cccc(Cl)c2)n1/N=C/c1ccco1 | -4.0% | 50.1µM* | -26.4% | -1.9%
Nc1c(C(=O)NCc2ccco2)c2nc3ccccc3nc2n1CCc1ccc(F)cc1 | -1.7% | 25.1µM* | -9.4% | 15.8µM*
CC1=C(C(=O)Nc2ccccc2)C(c2ccc(Cl)cc2)n2c(s/c(=C/c3cccc(OCC(=O)O)c3)c2=O)=N1 (centres undefined) | 9.9% | 50.1µM* | -1.5% | .
Cc1c(C(=O)Nc2ccc3c(c2)OCCO3)sc2ncnc(N3CCCCC3C)c12 (centres undefined) | 2.6% | 14.3% | -1.3% | -1.2%

Source: PubChem
